# Rows were chosen to be rich in hits. Some 11% of all compounds tested hit in one or more screens of this group.
# JMJD2A Tudor = blocks the human JMJD2A Tudor domain; 390,000 compounds, 4.4% hits; AlphaScreen JMJD2A-Tudor / H3K4me3 peptide binding; Potency, µM (highest dose often 114 µM), actives largely listed as inhibitors; O75164; AID 504339; further: nearly all actives have a fitted effect of over 50% in size
# HP1b binding inh = blocks HP1-beta chromodomain binding to methylated histone tails. Potency, µM (highest dose often 114 µM), actives largely listed as inhibitors. 390,000 compounds, 0.56% hits. AlphaScreen HP1-beta / biotin-H3K9me3 peptide binding. P83916. AID 540317; further: nearly all actives have a fitted effect of over 70% in size
# Target sequence (P83916 whole entry, looked up): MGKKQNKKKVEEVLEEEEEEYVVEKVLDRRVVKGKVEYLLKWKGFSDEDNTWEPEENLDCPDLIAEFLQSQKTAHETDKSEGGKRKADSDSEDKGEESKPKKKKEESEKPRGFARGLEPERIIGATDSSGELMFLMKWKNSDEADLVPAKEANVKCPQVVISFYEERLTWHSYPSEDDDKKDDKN
#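 Compound inhibition of the preformed complex between 50 nM HP1-beta and 50 nM biotinylated H3K9me3 peptide was read by AlphaScreen. Buffer was PBS pH 7.4 with 0.01% Tween-20. Incubations ran 30 min at room temperature, with 10 ug/mL donor/acceptor beads.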
# G9a block = inhibitors of human histone lysine methyltransferase G9a. Potency, µM (doses to about 102 µM), hits mostly inhibitors. G9a H3K9 monomethylation, AlphaScreen, 2 h. Q96KQ7. 350,000 compounds, 8.8% hits; further: nearly all actives have a fitted effect of over 75% in size
# Target sequence (Q96KQ7 913-1193 limits assumed): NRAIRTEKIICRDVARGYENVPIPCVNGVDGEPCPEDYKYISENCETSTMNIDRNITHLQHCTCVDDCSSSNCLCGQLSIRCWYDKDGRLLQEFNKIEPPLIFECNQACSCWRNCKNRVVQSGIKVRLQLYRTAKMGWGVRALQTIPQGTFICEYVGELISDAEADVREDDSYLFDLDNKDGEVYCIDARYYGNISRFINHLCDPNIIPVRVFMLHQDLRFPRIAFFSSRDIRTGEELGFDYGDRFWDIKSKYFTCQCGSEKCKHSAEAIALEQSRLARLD
#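 Signal arises when biotinylated H3K9 peptide, once monomethylated, bridges streptavidin donor and antibody-captured acceptor beads. Enzyme at 20 nM was preincubated 15 min with test compounds; peptide 500 nM and SAM 20 uM then reacted for 2 h.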
# L3MBTL1 inh = inhibitors of human L3MBTL1; Q9Y468; AlphaScreen L3MBTL1–H3K9me1 peptide binding; Potency, µM (highest dose often 57.1 µM), most hits filed as inhibitors; 230,000 compounds, 0.66% hits; further: nearly all actives have a fitted effect of over 60% in size
#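 First, the protein-peptide complex forms for 30 min at room temperature (L3MBTL1 50 nM, biotinylated H3K9me1 peptide 75 nM). Next, compounds are pin-transferred and incubated 30 min. Finally, AlphaScreen beads are added and read after 30 min.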
# BAZ2B inh = BAZ2B (human) inhibition | AlphaScreen BAZ2B-H3K14Ac peptide displacement | 360,000 compounds, 4.4% hits | AID 504333 | Q9UIF8 | Potency, µM (doses to about 114 µM), actives largely listed as inhibitors; further: nearly all actives have a fitted effect of over 60% in size
#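 Compounds, titrated to a top concentration of 110 uM, were incubated 30 min at room temperature with preformed BAZ2B/acetyl-K14 H3 peptide complex (50 nM each). Proximity signal was measured by AlphaScreen after 20 min with beads.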
# Numbers stand for hits; . = inactive; ? = inconclusive; / = not tested or not shown; [ ] = remark or other dose. The call rests on the fitted dose curve; in most records, active means well fitted inhibition curve with a large enough effect; inconclusive means small, poorly fitted or top-dose-only effect; inactive means no such curve, though single readings can be large or run the other way.
SMILES,JMJD2A Tudor,HP1b binding inh,G9a block,L3MBTL1 inh,BAZ2B inh
COc1ccc2sc(SCCCS(=O)(=O)O)[n+](CCCS(=O)(=O)[O-])c2c1,15.8µM,.,?,.,56.2µM
O=C1NC(=S)/C(=C\c2ccc(-c3ccccc3Cl)o2)S1,44.7µM,?,10µM,?,17.8µM
COc1ccc(-c2noc(CCCC(=O)Nc3cccc(Cl)c3C)n2)cc1,.,.,.,/,.
Cc1cccn2c(=O)c3cc(C#N)c(=NC(=O)c4cccs4)n(CC(C)C)c3nc12,.,.,.,.,.
COc1ccc(N2CC(C(=O)Nc3nc4ccc(S(C)(=O)=O)cc4s3)CC2=O)cc1 (centres undefined),.,.,28µM,/,?
COC1=CC(=O)C(C2CC(=O)c3c(O)cc(O)cc3O2)=CC1=O (centres undefined),79µM,?,/,/,/
Cc1ccc2sc(N(CCCN(C)C)C(=O)c3ccc(Br)s3)nc2c1C,?,.,35.5µM,.,?
CCC1CCc2c(sc(NC(=O)C3c4ccccc4Oc4ccccc43)c2C(=O)OC)C1 (centres undefined),.,.,.,/,.
CCOc1cc(C2C(C(N)=O)=C(C)Nc3ncnn32)cc(Br)c1O (centres undefined),.,.,.,/,.
c1csc(-c2nc3ccccn3c2NC2CCCCC2)c1,.,.,?,.,?
NC(=O)Cc1nc(-c2ccc([N+](=O)[O-])cc2)cs1,.,.,.,/,.
Cc1cc(-c2csc(N)n2)c(C)n1-c1ccc(Cl)c(Cl)c1,56µM,?,20µM,.,?
Cc1ccc(/C=N/Nc2nncn2N)cc1,.,.,.[2.33 µM],/,.
COCCOc1ccc(C(F)(F)F)cc1Nc1nc2ccccc2o1,28µM,.,?,/,.
O=c1c(C(c2ccc(O)cc2)c2c(O)nc3n(c2=O)CCS3)c(O)nc2n1CCS2,45µM,.,?,.,?
COc1ccc2oc(=O)c(C(=O)Nc3ccccc3C)cc2c1,.,.,.[0.501 µM],.[2.29 µM],50.1µM
Cn1c(=O)c(Nc2ccc(Cl)cc2)c2c3c(cccc31)C(=O)c1ccccc1-2,.[11.4 µM],?,22µM,/,?
COC(=O)c1c(C)n(-c2ccccc2)c2ccc(O)cc12,?,.,.[0.0925 µM],.,.
O=C1NC(c2ccccc2)=C(c2ccc3ccccc3n2)C(c2ccccc2)N1 (centres undefined),?,.,.,.,.
Cc1ccc2nc(-c3ccc(NC(=O)COCC(=O)O)cc3)sc2c1,.,.,50.1µM,.,.
COc1cc(C(=S)N2CCOCC2)ccc1OC(=O)c1cccc(C)c1,?,.,22.4µM,.,?
Cc1ccc(-c2nc(-c3cccnc3)sc2CC(=O)O)cc1,.,.,?,.,.
COc1ccc(OCCCCn2c(C3CC(=O)N(c4cccc(Cl)c4)C3)nc3ccccc32)cc1 (centres undefined),.,.,?,/,.
O=C(Cn1c(=O)n(-c2cccc(C(F)(F)F)c2)c(=O)c2sccc21)NCC1CCCO1 (centres undefined),40µM,.,.,/,.
Cc1onc(-c2ccccc2)c1C(=O)Nc1ncc([N+](=O)[O-])s1,.,.,44.7µM,/,.
SMILES,JMJD2A Tudor,HP1b binding inh,G9a block,L3MBTL1 inh,BAZ2B inh
O=C(NCCc1cnc[nH]1)c1cccs1,.,.,/,/,.
CC(=O)c1cc(-c2ccc(F)cc2)n(CC(=O)NCc2ccc(C)cc2)c1C,.,.,.,/,.
O=S(=O)(NCc1ccccc1)c1ccc2[nH]c3c(c2c1)CCCCC3,?,.,14.1µM,/,.
COc1ccc(CN2CCNC(=O)C2CC(=O)N(C)CCC2CCOCC2)cc1OC (centres undefined),.,.,71µM,/,.
CCOc1ccc(CN2CCN(C(=O)c3ccco3)CC2)cc1,20µM,?,31.6µM,.,.
Cc1cc(C)n2ncc(C(=O)O)c2n1,?,.,.[12.7 µM],.,?
O=C(NCCc1ccccc1)C(=O)c1c(-c2ccccc2)cc2ccccn12,.,.,.,.,?
Cc1ccn2c(Nc3ccc(C(C)C)cc3)c(-c3cccs3)nc2c1,.,.,?,/,.
CCCCNc1ncnc2oc(-c3ccco3)c(-c3ccco3)c12,50µM,?,/,/,/
Cc1ccc(CN2C(=O)c3ccccc3S(=O)(=O)c3ccc(C(=O)OCC4CCCO4)cc32)cc1 (centres undefined),.,.,.,/,.
N=C1N(/N=C/c2ccccc2)C(=Nc2ccccc2)C(=S)N1c1ccccc1,.,.,10µM,.,?

# High-throughput results as filed in PubChem BioAssay.
